Measured values reported in article PMC6792352, “Limited Chemical Structural Diversity Found to Modulate Thyroid Hormone Receptor in the Tox21 Chemical Library” (Environmental Health Perspectives, 2019).
Where a name gives a salt, the structure may show the parent alone.

Each compound was assayed on thyroid hormone receptor (endogenous TRα and TRβ). Settings: read-out: Average AC50 (uM) GH3-TRE-Antag, antagonist mode, 1 nM T3, no GH3 cytotoxicity hit.
Parameters: species or system GH3-TRE-Luc (rat pituitary); GH3-TRE-Luc luciferase reporter, antagonist mode against 1 nM T3, loss of signal, qHTS

Compound | AC50 [µM]
CC(C)(C)c1ccccc1O [2-tert-Butylphenol] | 84.6
OCCN(CCO)c1nc(N2CCCCC2)c2nc(N(CCO)CCO)nc(N3CCCCC3)c2n1 [Dipyridamole] | 24.3
CC(C)(O)c1cnn2c(-c3ccc(F)c(-c4c(F)cccc4C#N)c3)cnc2n1 [PharmaGSID_47330] | 42.1
c1ccc2c(c1)ccc1ccccc12 [Phenanthrene] | 50.1
CCCOc1ccc(S(=O)(=O)N2CCN(CC)CC2)cc1-c1nc2c(CC)n(Cc3ccccn3)nc2c(=O)[nH]1 [UK-343664] | 76.4
CC(=O)Nc1ccn(C2COC(COC(=O)c3ccccc3)O2)c(=O)n1 (stereo not drawn) [{4-[4-(Acetylamino)-2-oxopyrimidin-1(2H)-yl]-1,3-dioxolan-2-yl}methyl benzoate] | 11.4
CCOC(=O)C(C)OC(=O)c1cc(Oc2ccc(C(F)(F)F)cc2Cl)ccc1[N+](=O)[O-] (stereo not drawn) [Lactofen] | 81.8
CCCCOC(=O)CC(CC(=O)OCCCC)(OC(C)=O)C(=O)OCCCC [Acetyl tributyl citrate] | 35.1
CC(=O)OCC(=O)[C@H]1CC[C@H]2[C@@H]3CCC4=CC(=O)CC[C@]4(C)[C@H]3CC[C@]12C [Deoxycorticosterone acetate] | 25.2
Nc1ccc(N)c(Cl)c1 [2-Chloro-1,4-diaminobenzene sulfate] | 50.5
CC/C=C\CC/C=C/C=O [trans-2,cis-6-Nonadienal] | 69.9
CCOc1ccc(O)cc1 [4-Ethoxyphenol] | 82.5
CC(C)c1ccc2oc3nc(N)c(C(=O)O)cc3c(=O)c2c1 [Amlenanox] | 32.7
O=C(O)C[C@H](O)C[C@H](O)/C=C/c1c(C2CC2)nc2ccccc2c1-c1ccc(F)cc1 [Pitavastatin calcium] | 46.3
O=C(c1ccccc1)c1cc(Cl)ccc1O [(5-Chloro-2-hydroxyphenyl)phenylmethanone] | 84.3
O=c1[nH]c(=O)n([C@H]2C[C@H](O)[C@@H](CO)O2)cc1C(F)(F)F [Trifluridine] | 23.4
O=C(O)c1nn(Cc2ccc(Cl)cc2Cl)c2ccccc12 [Lonidamine] | > 50
CCN(CC)CCCC(C)Nc1c2ccc(Cl)cc2nc2ccc(OC)cc12 (stereo not drawn) [Quinacrine dihydrochloride dihydrate] | 29.4
CC(C)c1cccc(C(C)C)c1N1C(=O)c2ccc(O)cc2C1=O [5HPP-33] | 5.01
CCCCC[Si](OCC)(OCC)OCC [Triethoxypentylsilane] | 45.9

Compound | AC50 [µM]
CCC(COC(=O)c1cc(OC)c(OC)c(OC)c1)(c1ccccc1)N(C)C (stereo not drawn) [Trimebutine maleate] | 16.3
C[C@@H]1C[C@H]2[C@@H]3C[C@H](F)C4=CC(=O)C(Cl)=C[C@]4(C)[C@@]3(F)[C@@H](O)C[C@]2(C)[C@@]1(O)C(=O)CO [Halometasone hydrate] | 33.2
COC(=O)Nc1nc2ccc([S+]([O-])c3ccccc3)cc2[nH]1 (stereo not drawn) [Oxfendazole] | 12.2
CN1[C@@H](CC(=O)c2ccccc2)CCC[C@H]1C[C@H](O)c1ccccc1 [Lobeline] | 29.3
CCC(C)(CC)c1cc(NC(=O)c2c(OC)cccc2OC)on1 [Isoxaben] | > 90
C(CCOCC1CO1)COCC1CO1 (stereo not drawn) [1,4-Butanediol diglycidyl ether] | 37.9
CCCCC(CC)COC(=O)C(C#N)=C(c1ccccc1)c1ccccc1 (stereo not drawn) [2-Ethylhexyl-2-cyano-3,3-diphenylacrylate] | 31
COC(=O)c1cc(Oc2ccc(Cl)cc2Cl)ccc1[N+](=O)[O-] [Bifenox] | 74
CCCCCCCC(=O)Oc1c(Br)cc(C#N)cc1Br [Bromoxynil octanoate] | 74
CN1C(=O)[C@@H](NC(=O)c2cc3ccccc3[nH]2)N=C(c2ccccc2)c2ccccc21 [Devazepide] | 6.13
CCCCOCCOC(=O)c1ccccc1C(=O)OCCOCCCC [Bis(2-butoxyethyl) phthalate] | 67.1
c1ccc2c(c1)ccc1ncccc12 [Benzo(f)quinoline] | > 90
CC(Oc1ccc(Oc2ncc(C(F)(F)F)cc2Cl)cc1)C(=O)O (stereo not drawn) [Haloxyfop] | 58.9
CCC(C)(C)C(=O)OC1=C(c2ccc(Cl)cc2Cl)C(=O)OC12CCCCC2 [Spirodiclofen] | 51.5
CC(C)NC(=O)N1CC(=O)N(c2cc(Cl)cc(Cl)c2)C1=O [Iprodione] | 59.3
CCCCCCCCCCCCCC(=O)OCC(O)CO (stereo not drawn) [Tetradecanoic acid, 2,3-dihydroxypropyl ester] | 61.9
CC(C)(C)c1ccc(CCC=O)cc1 [3-(4-tert-Butylphenyl)propanal] | 56.6
C#C[C@]1(O)C=C[C@H]2[C@@H]3CCC4=CC(=O)CC[C@@H]4[C@H]3CC[C@@]21CC [Gestodene] | 15.5
CCOc1cc([N+](=O)[O-])c(OCC)cc1N1CCOCC1 [4-(2,5-Diethoxy-4-nitrophenyl)morpholine] | 28.4
